# Source: the supplement of paper PMC6763611
# System: Plasmodium falciparum NF54
# Assay: growth inhibition relative to untreated control; higher = more inhibition
# Settings: 1 µM; MM + chorismate end-products (CM screening medium); 72 h
# Procedure, shortened: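 Two media were used: minimal RPMI, and minimal RPMI carrying the chorismate end-products folate, pABA, pHBA, tyrosine, phenylalanine and tryptophan at 2.2 μM, 7.3 μM, 7.3 μM, 111 μM and 90 μM for the first five. In these media, P. falciparum NF54 ring stages (1% hematocrit, 1% parasitemia, 100 μL/well) were exposed in dark 96-well half-area plates to a single 5 μM or 1 μM test-compound dose for 72 h at 37 °C. Growth inhibition was then assessed with SYBR Green against untreated wells, subtracting background from uninfected erythrocytes.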
row,SMILES,growth inhibition [%]
1,Clc1ccc(Cl)c(CO[C@H]2CCCC[C@@H]2n2ccnc2)c1,< 0
2,Cc1cc2ccccc2n1CC(=O)N1CC(C(=O)N2CCCCC2)Oc2ccccc21 (stereo not drawn),97.2
3,CC(C)n1ncc2c(C(=O)NCC(c3cccs3)N3CCOCC3)cc(-c3ccccc3)nc21 (stereo not drawn),10
4,Cc1[nH]c2cc(F)cc(F)c2c(=O)c1-c1ccc(Oc2ccc(OC(F)(F)F)cc2)cc1,98.6
5,O=C(NCCN1CCCC1)c1cc(NCCCCN2CCC(F)(F)CC2)nc2ccc(Cl)cc12,100
6,COc1ccc2nc(C)cc(OCC(=O)NCc3ccccc3)c2c1,25.1
7,CC(=O)OCC1OC([S-])C(OC(C)=O)C(OC(C)=O)C1OC(C)=O.CCP(CC)CC.[Au+] (stereo not drawn),84.8
8,Brc1cncc(-c2cc(NCCCn3ccnc3)nc(-c3ccccc3)n2)c1,> 100
9,Cc1nnc(NCc2cccc(Cl)c2)c2ccccc12,37.2
10,Clc1ccc(CN2CCN(C3=NCCN3)CC2)cc1Cl,< 0
11,Nc1nc2cc(-c3cncc(Oc4ccc(F)cc4)c3)ccc2[nH]1,76.1
12,O=C(NC1CC1)c1ccc(N2CCC(Cc3ccccc3)CC2)nc1,95.5
13,c1ccc(Oc2ccc(-c3cncc(-c4ccc5[nH]ccc5c4)n3)cc2)cc1,> 100
14,Nc1ncc(-c2cn[nH]c2)cc1-c1nc2cc(Cl)cnc2[nH]1,97
15,CCCS(=O)(=O)N1CCC(CO)(Cc2ccccc2C(F)(F)F)CC1,46.8
16,O=C(c1cc2ccccc2o1)N1CCN(Cc2ccc3c(c2)OCO3)CC1,15.1
17,Cc1nc(-c2ccccn2)nc(N2CCC(Cc3ccccc3)C2)c1Cl (stereo not drawn),52.8
18,O=C1N(Cc2cc3ccccc3s2)CC2CN(Cc3ccccc3)CCN12 (stereo not drawn),97.5
19,Cc1nc(-c2ccccn2)nc(N(C)CCc2ccccc2)c1Cl,31.5
20,CCOc1ccccc1C(=O)Nc1cccc(-c2nc3ncccn3c2C)c1,75.8

row,SMILES,growth inhibition [%]
1,CCOc1ccccc1NC(C)C(=O)Nc1cc(C(F)(F)F)ccc1N1CCOCC1 (stereo not drawn),76
2,CC[C@@H]([C@H](C)O)n1ncn(-c2ccc(N3CCN(c4ccc(OC[C@@H]5CO[C@@](Cn6cncn6)(c6ccc(F)cc6F)C5)cc4)CC3)cc2)c1=O,45.5
3,O=C(C(Cc1c[nH]c2ccccc12)NS(=O)(=O)c1ccc(Cl)cc1)N1CCCCC1 (stereo not drawn),58
4,Nc1ncnc2c1c(-c1cnc3ccccc3c1)nn2CC1CCNCC1,22.7
5,FC(F)(F)c1ccc(N(c2cccnc2)C2CCN(c3ccc(C(F)(F)F)cn3)CC2)cc1,60.2
6,Cc1ccccc1C(=O)N1N=C(Nc2ccccc2)SC1(C)C,49.8
7,CN(C(=O)c1cc2c(-c3cncnc3)cccc2[nH]1)c1ccccc1,48.7
8,c1ccc(-c2cc(N3CCCCC3)c3ccccc3n2)nc1,3.57
9,COc1ccccc1C(C)NCC(=O)Nc1cc(C(F)(F)F)ccc1Cl (stereo not drawn),86.1
10,COc1cccc(-n2nnnc2S(C)(=O)=O)c1,19.7
11,COc1cc(NC(C)CCCN)c2ncccc2c1 (stereo not drawn),51.1
12,OCc1ccc(-c2cncc(Nc3cccc(Cl)c3)c2)cc1,78.7
13,CN1CCN(CCCOc2ncc(Nc3ncc(-c4ccc(C(F)(F)F)c(F)c4)nc3C(N)=O)cn2)CC1,> 100
14,Cc1cccc(Cn2ccc(NC(=O)c3ccc4c(c3)OCO4)n2)c1,18.2
15,Cc1ccc(C(=O)Nc2ccc(S(=O)(=O)O)c3cc(S(=O)(=O)O)cc(S(=O)(=O)O)c23)cc1NC(=O)c1cccc(NC(=O)Nc2cccc(C(=O)Nc3cc(C(=O)Nc4ccc(S(=O)(=O)O)c5cc(S(=O)(=O)O)cc(S(=O)(=O)O)c45)ccc3C)c2)c1,< 0
16,FC(F)(F)c1nnc2ccc(Cl)nn12,8.81
17,CC1=Nc2ccc(Cl)cc2C(c2ccccc2)N1CCNC(=O)CN(C)C (stereo not drawn),49
18,CC1CCCN(C(=O)C(C)Nc2cc(Cl)ccc2N2CCOCC2)C1 (stereo not drawn),90.5
19,COc1cccn2c(C(=O)N3CCCCC3)c(C(F)(F)F)nc12,12.4

# Same assay, conditions: 1 µM; minimal medium (MM); 72 h
row,SMILES,growth inhibition [%]
1,Clc1ccc(Cl)c(CO[C@H]2CCCC[C@@H]2n2ccnc2)c1,< 0
2,Cc1cc2ccccc2n1CC(=O)N1CC(C(=O)N2CCCCC2)Oc2ccccc21 (stereo not drawn),95.9
3,CC(C)n1ncc2c(C(=O)NCC(c3cccs3)N3CCOCC3)cc(-c3ccccc3)nc21 (stereo not drawn),9.61
4,Cc1[nH]c2cc(F)cc(F)c2c(=O)c1-c1ccc(Oc2ccc(OC(F)(F)F)cc2)cc1,97.7
5,O=C(NCCN1CCCC1)c1cc(NCCCCN2CCC(F)(F)CC2)nc2ccc(Cl)cc12,98.4
6,COc1ccc2nc(C)cc(OCC(=O)NCc3ccccc3)c2c1,2.13
7,CC(=O)OCC1OC([S-])C(OC(C)=O)C(OC(C)=O)C1OC(C)=O.CCP(CC)CC.[Au+] (stereo not drawn),71.6
8,Brc1cncc(-c2cc(NCCCn3ccnc3)nc(-c3ccccc3)n2)c1,39.8
9,Cc1nnc(NCc2cccc(Cl)c2)c2ccccc12,4.12
10,Clc1ccc(CN2CCN(C3=NCCN3)CC2)cc1Cl,< 0
11,Nc1nc2cc(-c3cncc(Oc4ccc(F)cc4)c3)ccc2[nH]1,67.8
12,O=C(NC1CC1)c1ccc(N2CCC(Cc3ccccc3)CC2)nc1,91.8
13,c1ccc(Oc2ccc(-c3cncc(-c4ccc5[nH]ccc5c4)n3)cc2)cc1,< 0
14,Nc1ncc(-c2cn[nH]c2)cc1-c1nc2cc(Cl)cnc2[nH]1,97
15,CCCS(=O)(=O)N1CCC(CO)(Cc2ccccc2C(F)(F)F)CC1,69.6
16,O=C(c1cc2ccccc2o1)N1CCN(Cc2ccc3c(c2)OCO3)CC1,12.4
17,Cc1nc(-c2ccccn2)nc(N2CCC(Cc3ccccc3)C2)c1Cl (stereo not drawn),3.18
18,O=C1N(Cc2cc3ccccc3s2)CC2CN(Cc3ccccc3)CCN12 (stereo not drawn),98
19,Cc1nc(-c2ccccn2)nc(N(C)CCc2ccccc2)c1Cl,23.4
20,CCOc1ccccc1C(=O)Nc1cccc(-c2nc3ncccn3c2C)c1,76.7

row,SMILES,growth inhibition [%]
1,CCOc1ccccc1NC(C)C(=O)Nc1cc(C(F)(F)F)ccc1N1CCOCC1 (stereo not drawn),64.5
2,CC[C@@H]([C@H](C)O)n1ncn(-c2ccc(N3CCN(c4ccc(OC[C@@H]5CO[C@@](Cn6cncn6)(c6ccc(F)cc6F)C5)cc4)CC3)cc2)c1=O,50.3
3,O=C(C(Cc1c[nH]c2ccccc12)NS(=O)(=O)c1ccc(Cl)cc1)N1CCCCC1 (stereo not drawn),56.9
4,Nc1ncnc2c1c(-c1cnc3ccccc3c1)nn2CC1CCNCC1,5.9
5,FC(F)(F)c1ccc(N(c2cccnc2)C2CCN(c3ccc(C(F)(F)F)cn3)CC2)cc1,38.4
6,Cc1ccccc1C(=O)N1N=C(Nc2ccccc2)SC1(C)C,9.58
7,CN(C(=O)c1cc2c(-c3cncnc3)cccc2[nH]1)c1ccccc1,56.4
8,c1ccc(-c2cc(N3CCCCC3)c3ccccc3n2)nc1,< 0
9,COc1ccccc1C(C)NCC(=O)Nc1cc(C(F)(F)F)ccc1Cl (stereo not drawn),85.5
10,COc1cccc(-n2nnnc2S(C)(=O)=O)c1,29.5
11,COc1cc(NC(C)CCCN)c2ncccc2c1 (stereo not drawn),54.5
12,OCc1ccc(-c2cncc(Nc3cccc(Cl)c3)c2)cc1,> 100
13,CN1CCN(CCCOc2ncc(Nc3ncc(-c4ccc(C(F)(F)F)c(F)c4)nc3C(N)=O)cn2)CC1,> 100
14,Cc1cccc(Cn2ccc(NC(=O)c3ccc4c(c3)OCO4)n2)c1,6.8
15,Cc1ccc(C(=O)Nc2ccc(S(=O)(=O)O)c3cc(S(=O)(=O)O)cc(S(=O)(=O)O)c23)cc1NC(=O)c1cccc(NC(=O)Nc2cccc(C(=O)Nc3cc(C(=O)Nc4ccc(S(=O)(=O)O)c5cc(S(=O)(=O)O)cc(S(=O)(=O)O)c45)ccc3C)c2)c1,< 0
16,FC(F)(F)c1nnc2ccc(Cl)nn12,7.29
17,CC1=Nc2ccc(Cl)cc2C(c2ccccc2)N1CCNC(=O)CN(C)C (stereo not drawn),19
18,CC1CCCN(C(=O)C(C)Nc2cc(Cl)ccc2N2CCOCC2)C1 (stereo not drawn),94.3
19,COc1cccn2c(C(=O)N3CCCCC3)c(C(F)(F)F)nc12,15.1
